An excerpt weighted towards active compounds, which were near 12% of everything screened.
USP30 block – blocks human USP30 ubiquitin-rhodamine cleavage; Q70CQ3; purified USP30, Ub-rhodamine cleavage fluorescence; inhibition, % at 25 µM; 47,000 tested, 5.3% active
OTUD3 inh – human OTUD3 deubiquitinase inhibition; Q5T2D3; purified OTUD3, Ub-rhodamine fluorescence, 2 h; inhibition, % at 25 µM; 47,000 tested, 0.7% active
USP28 inh – blocks human USP28 ubiquitin-rhodamine cleavage; Q96RU2; purified USP28, Ub-rhodamine cleavage fluorescence, 30 min; inhibition, % at 25 µM; 47,000 tested, 3% active; AID 1645857
USP17 block – inhibitors of human USP17 deubiquitinase; purified USP17, Ub-rhodamine cleavage fluorescence, 3 h; 47,000 tested, 6.5% active; A8MUK1; AID 1645855; inhibition, % at 50 µM
* = called active by the depositor; i = inactive; / = not tested or not shown. No stated cut-off is given here; in the data, active means inhibition above about 30%; inactive means the rest.

SMILES	USP30 block	OTUD3 inh	USP28 inh	USP17 block
O=c1c(NCc2ccc(F)cc2)nccn1-c1ccc2c(c1)OCCO2	3	2	19	-2
O=C(COc1ccccc1-c1nnc(-c2ccccc2)o1)NCc1ccccc1Cl	-3	0	-2	-6
Nc1ncnc2sc(Nc3ccc([N+](=O)[O-])cc3)nc12	39*	10	33*	34*
COc1ccc(CCn2c(-c3ccccc3C)nc3c(c(=O)c4ccccc4n3C)c2=O)cc1	6	9	5	/
C/C1=C/C=C/[C@H](C)[C@H](O)[C@@H](C)[C@@H](O)[C@@H](C)[C@H](O)[C@H](C)[C@@H](O)[C@@H](C)/C=C(/C)C(=O)c2c(O)c(C)cc3c2C(=O)C=C(NC1=O)C3=O	-62	-10	-6	51*
CC1(C(=O)NCc2ccccc2)CCCN(C(=O)NCc2ccco2)C1 (stereo unspecified)	11	6	3	8
Cc1ccc(Cl)cc1NC(=O)CSc1nc2cn(C)nc2c(=O)n1CC1CC1	54*	38*	28	68*
O=C(Cc1cc(-c2ccccc2)on1)NCc1ccc(Cl)cc1	16	8	1	4
Cc1sc2ncnc(OCc3ccc([N+](=O)[O-])cc3)c2c1C	-99	-15	46*	-4
COCCCNc1ncc(-c2cc(C)no2)c(-c2ccco2)n1	-1	5	0	-1
CCc1noc(-c2c(C)cc(C)n2CC(=O)Nc2ccc(C)cc2C)n1	-66	-9	-16	-8
O=C(Nc1nc2ccc(F)cc2s1)c1cc(Cl)sc1Cl	-4	1	5	3
Cc1nnc(-c2cn(CC(=O)N3CCc4ccccc43)c3ccccc23)o1	-7	3	1	29
COc1ccc(CNC(=O)C2CCCN(S(=O)(=O)Cc3ccccc3Cl)C2)cc1 (stereo unspecified)	14	-1	-13	2
COc1ccc([N+](=O)[O-])cc1NC(=O)COC(=O)c1ccc2[nH]c3c(c2c1)CCCC3	60*	62*	63*	71*
CC(C)=CCC/C(C)=C/Cc1c(O)cc2c(c1O)C(=O)OC2	14	79*	74*	63*
CN(C)S(=O)(=O)c1ccc(N(C(=O)c2cnccn2)C(C(=O)NC2CCCCC2)c2ccccc2)cc1 (stereo unspecified)	-3	-7	-6	-12
CCc1ccccc1NC(=O)Cn1c(C)nc2c(c1=O)CCN(Cc1ccccc1)C2	-54	-13	-16	19
O=C(C1CCCN(S(=O)(=O)N2CCCCCC2)C1)N1CCN(c2ccccc2)CC1 (stereo unspecified)	7	-6	54*	-13
CCOC(=O)c1ccccc1NC(=O)C(=O)CC(=O)c1ccc(OC)cc1	-18	0	24	31*
CC(C)(C)C(=O)C1C2C(=O)N(c3ccc4c(c3)OCO4)C(=O)C2C2c3ccccc3C=CN12 (stereo unspecified)	-17	55*	64*	69*
Cc1nc(-n2cc(C(=O)C(C)Oc3ccc(Cl)cc3)nn2)nc2c1CCCC2 (stereo unspecified)	-6	5	2	-2
O=S(=O)(Cc1ccc(F)cc1)c1c[nH]c2ccccc12	-9	5	7	28
CC(=O)c1ccc(OCCCC(=O)Nc2nc3c(C)cccc3s2)cc1	17	9	14	36*
Cc1nn(C)cc1NC(=O)Nc1ccc(F)cc1	30*	13	14	11
SMILES	USP30 block	OTUD3 inh	USP28 inh	USP17 block
O=C(c1cccc(-c2noc(-c3ccc(F)cc3)n2)c1)N1CCCC1	15	-3	-2	0
Cc1c(OCc2ccccc2)noc1C1CCN(C(=O)C(C)C)CC1	/	1	/	8
CCOc1ccc(CC(=O)NCc2ccc3[nH]c(C)cc3c2)cc1	-50	-14	-3	19
Clc1ccc2nc(COc3ccccc3Cc3ccccc3)[nH]c2c1	10	10	5	31*
CN1C(=O)COc2ccccc2C/C=C/C[C@@H]2[C@H]1CCCN2C(=O)CCCn1cncn1	1	0	-3	0
COc1cccc(NC(=O)CCc2nnc3n(CCCOC(C)C)c(=O)c4ccccc4n23)c1	89*	37*	70*	69*
CN(Cc1ccc2c(c1)OCO2)C(C(=O)Nc1ccc(F)cc1)c1ccccc1 (stereo unspecified)	39*	10	12	13
C[C@]12CN(S(=O)(=O)c3ccccc3F)C[C@H]1NC(=O)c1ccccc1C2=O	19	6	9	8
O=C(NCc1noc(C2CCCCC2)n1)C1CCCC1	-8	-6	-21	-13
COc1cccc(CNC(=O)c2ccccc2OCc2ccccc2)c1	41*	17	19	31*
O=C1CCC[C@]2(CN(S(=O)(=O)Cc3ccccc3F)C[C@H]2c2cccnc2)N1	-2	3	-7	10
CSc1nc(Cc2ccc(Cl)cc2)nc2ccccc12	-4	1	56*	2
